This passage reports inhibition results from PubChem BioAssay AID1527 (The Scripps Research Institute Molecular Screening Center, 2009).

About 2,600 (0.9%) of roughly 290,000 compounds were called active. What follows is part of a selection rich in actives, with near analogues and random picks from the rest. Unmarked numbers belong to inactive results.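 Rule for the calls: active = inhibition above the mean of all tested compounds plus 3 SD, cutoff set per screening run (cut at about 7.5% in these data); inactive = the rest.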

This test concerns VIM-2 metallo-beta-lactamase (Pseudomonas aeruginosa). As to the kind of experiment: VIM-2 metallo-beta-lactamase inhibitors, primary screen, biochemical, epi-absorbance readout, Pseudomonas aeruginosa enzyme (AID 1527).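 Note: red hydrolysis product quenches plate fluorescence so inhibitors raise well fluorescence; 0% = enzyme with DMSO and 100% = DMSO without enzyme.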 Particulars: purified VIM-2, nitrocefin hydrolysis, epi-absorbance fluorescence; at 5.6 µM; stronger effect = higher value.
Turning to `Cc1cc2c(cc1C)[n+](C)cn2CC(O)COCC1CC=CCC1` (configuration not stated), the inhibition – broadly, the change of the read-out against control, counted positive when it falls – is -3.17%.

Turning to `Cc1ccc(Cl)cc1-c1ccc(/C=N/n2cnnc2)o1`, the inhibition is 27.4% (active).

With `CCOC(=O)C1(Cc2ccccc2C)CCCN(C(=O)CCc2c(C)noc2C)C1` (configuration not stated), the inhibition was 0.38%.

Turning to `O=C(NC(=S)Nc1ncccn1)c1ccccc1Br`, the inhibition was -1.46%.

Consider `CCCc1[nH]nc2c1C(c1ccc(Br)s1)C(C#N)=C(N)O2` (configuration not stated), for which the inhibition is 8.14% (active).

`O=C(NCCCN1CCOCC1)c1cnn2c(-c3ccccc3)cc(-c3ccccc3)nc12`: the inhibition is 23.4% (active).

On to `Cc1ccc2nc(C)c3c(c2c1)N(c1ccccc1)CC3`, for which the inhibition is 14.6% (active).

As to `O=C(CCC(=O)N/N=C/c1ccc(Br)o1)N/N=C/c1ccc(Br)o1`, the inhibition was -1.34%.

For `Clc1cc(-c2ccc(/C=N/n3cnnc3)o2)ccc1Br`, the inhibition is 14.1% (active).

Turning to `Cc1c(C)c2c(OCC(=O)N[C@@H](C(=O)O)c3ccccc3)cc3c(c2oc1=O)CCC(C)(C)O3`, the inhibition was 10.8% (active).

In the case of `Cc1occc(=O)c1OCc1ccc(F)cc1`, the inhibition was -1.42%.

Turning to `COc1ccc(/C=C/C(=O)NC(=S)N2CCCC(C(N)=O)C2)cc1` (configuration not stated), the inhibition is -3%.

In the case of `c1ccc(-c2cc(-c3ccccc3)[nH]n2)cc1`, the inhibition is -2.1%.

Consider `COCCCNC(=O)[C@H]1N2C(=O)c3ccccc3C2SC1(C)C` (some centres not stated), for which the inhibition was 0.11%.

For the molecule `Cc1cc(Cl)nc(NC(=O)Nc2cccc(Cl)c2)n1`, the inhibition is 1.05%.

Regarding `O=C(NCC1CCCO1)c1ccccc1-c1nc(-c2ccccc2Cl)no1` (configuration not stated), the inhibition is -2.71%.

In the case of `Fc1ccc(Br)cc1/C=N/n1cnnc1`, the inhibition was 1.26%.

Regarding `CN1CCN(C(=O)CCc2ncc(C(F)(F)F)cc2Cl)CC1`, the inhibition was 7.72% (active).

Consider `COCCCn1c(SCC(=O)NC2CCCC2)nnc1-c1ccccc1`, for which the inhibition was -3.05%.

`COc1cc(/C=C2\CCCc3c2nc2ccccc2c3C(=O)O)cc(Cl)c1O`: the inhibition was 2.46%.

In the case of `Cc1cccn2c(=O)c(C=O)c(Nc3ccc(S(N)(=O)=O)cc3)nc12`, the inhibition was 19.5% (active).

Regarding `Cc1cccc(OCC(=O)NCCCNC(=O)c2ccccn2)c1`, the inhibition is -2.83%.

Turning to `Cc1cc(Nc2ccc(N3CCOCC3)cc2)c2cccc(C)c2n1`, the inhibition is 2.18%.

On to `Cc1ccc(C(=O)N/C(=C\c2ccc(F)cc2)C(=O)NCCN2CCOCC2)cc1`, for which the inhibition was -0.14%.

Take `Cc1cccn2c(=O)c3cc(C(=O)NCC4CCCO4)c(=N)n(Cc4ccc(F)cc4)c3nc12` (configuration not stated): the inhibition is 5.79%.

For the molecule `COc1ccccc1NC(=O)C1CCN(C(=O)c2ccc(C(C)(C)C)cc2)CC1`, the inhibition is -0.92%.

`O=C(NCC(=O)N1CCN(c2ccccc2F)CC1)c1cccs1`: the inhibition was -3.61%.

Consider `COc1cccc(NC(=O)c2cc(S(=O)(=O)N3CCc4ccccc43)cn2C)c1`, for which the inhibition is -2.53%.

With `CN(C)Cc1c(O)ccc2c(=O)c(-c3ccccc3Cl)coc12`, the inhibition is -1.33%.

For the molecule `O=C(COC(=O)c1c2c(nc3ccccc13)/C(=C\c1cccs1)CCC2)Nc1ccccc1Cl`, the inhibition was -4.79%.

Turning to `Cc1cc(=O)oc2c(C)c(OC(C)C(=O)NC3CCN(Cc4ccccc4)CC3)ccc12` (configuration not stated), the inhibition is 2.37%.

Regarding `Cc1ccccc1N1CCN(CCCOc2ccc3c(C)cc(=O)oc3c2)CC1`, the inhibition was -0.43%.

As to `CCN1CCN(CCNC(=O)c2ccc3c(c2)NC(=O)/C(=C\c2ccc(OC)c(OC)c2)S3)CC1`, the inhibition is 23.2% (active).

In the case of `CCCCNC(=S)NNC(=O)c1cc(C)on1`, the inhibition was 9.24% (active).

Consider `CC(Nc1nc(N2CCOCC2)nc2ccccc12)c1ccccc1` (configuration not stated), for which the inhibition is -1.07%.

As for `Cc1ccccc1-c1n[nH]c(=S)n1/N=C/c1ccc(-c2ccccc2Br)o1`, the inhibition is -6.24%.

Consider `CCC(NC(=O)c1cc(COc2ccc(F)c(F)c2)on1)c1ccncc1` (configuration not stated), for which the inhibition is 1.14%.

In the case of `O=C(CCc1ccccc1)NNC(=O)COc1ccc(Cl)cc1`, the inhibition was -4.89%.

In the case of `CN1CCN(c2cc3c(cc2F)c(=O)c(C(=O)O)cn3CCF)CC1`, the inhibition was -0.28%.

For the molecule `O=C1N=C(N2CCc3ccccc3C2)S/C1=C\c1ccc(O)cc1`, the inhibition is 0.39%.

With `CCCN(CCC)CCNC(=O)c1cc2c(C)nc3ccccc3c2o1`, the inhibition was 10.2% (active).

Turning to `CC(=O)Oc1ccc(-c2nc3c(C)cccc3c(=O)o2)cc1`, the inhibition was -0.68%.

Take `CC1=NN(c2ccc(Cl)c(C(=O)O)c2)C(=O)/C1=C/c1ccc(-c2ccccc2[N+](=O)[O-])o1`: the inhibition is -1.65%.

Regarding `CN(Cc1ccccn1)Cc1nc(-c2ccc(Cl)cc2)no1`, the inhibition was -2.91%.

`CCN(CC)CCN1C(=O)C2C(C(=O)Nc3ccc(Br)cc3)C3C=CC2(O3)C1C(=O)NC1CCCCC1` (configuration not stated): the inhibition was -0.9%.

Consider `CCc1nc(Nc2ccc(NC(C)=O)cc2)c2oc3ccccc3c2n1`, for which the inhibition was 9.84% (active).

`C/C(=N\NC(=O)C1(C)CC1(Br)Br)c1ccc(C)cc1C` (configuration not stated): the inhibition was -0.97%.

As for `CN1CCN(Cc2c(C(=O)N3CCc4ccccc4C3)nc3ccc(Cl)cn23)CC1`, the inhibition was 1.36%.

Regarding `Cc1nn(-c2cc(Cl)ccc2N)c(=O)c2ccccc12`, the inhibition was -2.2%.

Take `COCCNc1ccc(-c2n[nH]c(=O)c3ccccc23)cc1[N+](=O)[O-]`: the inhibition is 10.5% (active).

Consider `CC(Nc1nc(N2CCN(CCO)CC2)nc2ccccc12)c1ccccc1` (configuration not stated), for which the inhibition was -0.41%.

As for `O=C(N/N=C/c1ccc(Cl)c(Cl)c1)c1ccc2nc[nH]c2c1`, the inhibition was -1.16%.

`COc1cc(CN2CCN(Cc3ccc(C)cc3)CC2)c([N+](=O)[O-])cc1OC`: the inhibition is 0.03%.

For `O=C(Nc1ccc(S(=O)(=O)N2CCCCC2)cc1)c1cnccn1`, the inhibition is -1.24%.

In the case of `Cc1cc(C)c2nc(-c3ccco3)cc(C(=O)O)c2c1`, the inhibition was -2.98%.

For `Cc1ccccc1N1CCN(CCCN2C(=O)C3CCCCN3C2=O)CC1` (configuration not stated), the inhibition is 0.15%.

Regarding `CCN(CC)CCCNC(=O)c1cc2c(=O)[nH]c3ccc(C)cc3c2s1`, the inhibition is 11.4% (active).

As for `C=CCn1c(-c2sc(-c3ccccc3)nc2C)n[nH]c1=S`, the inhibition was -5.93%.

For `N#Cc1ccc(S(=O)(=O)NCC(=O)OCC(=O)NCCc2ccccc2)cc1`, the inhibition is -2%.

On to `Cc1ccc(N(CC(=O)NCC2CCCO2)C(=O)CNS(=O)(=O)c2ccc(Cl)cc2)cc1` (configuration not stated), for which the inhibition is -3.97%.

For `COc1cccc(CN(C)CC2CCCN(CCc3ccc(Cl)cc3)C2)c1OC` (configuration not stated), the inhibition was -0.31%.

Take `Cc1ccc(NC(=O)CSc2cccc3cccnc23)c(C)c1`: the inhibition was -0.55%.
